We go through 13 compounds from PubChem BioAssay.

Experiment [1] in a line: optical density shifts of acrAB sulA E. coli – strain DRC41, OD650, 48 h, E. coli filamentation inducer project, primary screen (AID 1152).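 Also: E. coli MC1000 strain DRC41 lacking acrAB efflux pump and sulA.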 The note with it: higher = more signal, called active from +8 up or from −8 down.
Experiment [2] can be described thus: probe aLefty1 binding on compound microarray – biochemical, small-molecule microarray, 635/667 nm fluorescence, primary screen (AID 1153).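 Also: score merges spot fluorescence with signal-to-noise ratio from the scanned slide images.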 The conditions noted are these: higher = more signal.
The nature of experiment [3]: plasmodial surface anion channel blockers, osmotic lysis – cell-based, P. falciparum Indochina, OD700, 1 h, primary screen (AID 1154). The note with it: P. falciparum Indochina infected RBC osmotic lysis, higher = more signal, called active from +8 up or from −8 down.
Experiment [4] can be described thus: plasmodial surface anion channel blockers, osmotic lysis – cell-based, P. falciparum Indochina, OD700, 2 h, primary screen (AID 1155).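 Also: lysis reports solute entry through the parasite surface anion channel PSAC.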 The note with it: P. falciparum Indochina infected erythrocytes, higher = more signal, called active from +8 up or from −8 down.
Experiment [5] is described as follows: changes in parasitized red cell lysis, either direction – P. falciparum Indochina, OD700, 3 h, PSAC antagonist project, primary screen (AID 1156). The conditions noted are these: P. falciparum-infected erythrocytes, osmotic lysis, higher = more signal, called active from +8 up or from −8 down.
The nature of experiment [6]: plasmodial surface anion channel blockers, osmotic lysis – cell-based, P. falciparum Indochina, OD700, 18 h, primary screen (AID 1157). The note with it: P. falciparum Indochina infected erythrocytes, osmotic lysis OD700, 18 h; higher = more signal, called active from +8 up or from −8 down.
A short description of experiment [7]: S6 kinase pathway phospho-S6 level changes – cell-based, A549, cytoblot, luminescence, serum-stimulated, primary screen (AID 1158).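 Also: serum-stimulated A549 lung adenocarcinoma cells; signal is phosphorylated S6 detected by cytoblot immunostaining with HRP secondary.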 The note with it: 5 h, higher = more signal.
Experiment [8] addresses NADPH oxidase 2 (Homo sapiens) (UniProt P04839). Briefly: compounds shifting NOX2 Amplex Red fluorescence – cell-based, HEK293-NOX2, PMA-stimulated, NOX inhibitor project, primary screen (AID 1159). Also: test concentration not given here. The note with it: 45 min, higher = more signal, called active from +8 up or from −8 down.
Experiment [9] has as its target NADPH oxidase 4 (Homo sapiens) (UniProt Q9NPH5). The experiment can be described thus: compounds shifting NOX4 Amplex Red fluorescence – cell-based, HEK293-NOX4, tetracycline-induced, NOX inhibitor project, primary screen (AID 1160). The conditions noted are these: HEK293-NOX4, Amplex Red H2O2 fluorescence, 45 min; higher = more signal, called active from +8 up or from −8 down.

In experiment [10] the target is NADPH oxidase 5 (Homo sapiens) (UniProt Q96PH1). Briefly: compounds shifting NOX5 Amplex Red fluorescence – cell-based, HEK293-NOX5, NOX inhibitor project, primary screen (AID 1161). The note with it: HEK293-NOX5, ionomycin, 45 min, higher = more signal.
Sequence of NADPH oxidase 5 (Homo sapiens) (Q96PH1 whole entry, looked up): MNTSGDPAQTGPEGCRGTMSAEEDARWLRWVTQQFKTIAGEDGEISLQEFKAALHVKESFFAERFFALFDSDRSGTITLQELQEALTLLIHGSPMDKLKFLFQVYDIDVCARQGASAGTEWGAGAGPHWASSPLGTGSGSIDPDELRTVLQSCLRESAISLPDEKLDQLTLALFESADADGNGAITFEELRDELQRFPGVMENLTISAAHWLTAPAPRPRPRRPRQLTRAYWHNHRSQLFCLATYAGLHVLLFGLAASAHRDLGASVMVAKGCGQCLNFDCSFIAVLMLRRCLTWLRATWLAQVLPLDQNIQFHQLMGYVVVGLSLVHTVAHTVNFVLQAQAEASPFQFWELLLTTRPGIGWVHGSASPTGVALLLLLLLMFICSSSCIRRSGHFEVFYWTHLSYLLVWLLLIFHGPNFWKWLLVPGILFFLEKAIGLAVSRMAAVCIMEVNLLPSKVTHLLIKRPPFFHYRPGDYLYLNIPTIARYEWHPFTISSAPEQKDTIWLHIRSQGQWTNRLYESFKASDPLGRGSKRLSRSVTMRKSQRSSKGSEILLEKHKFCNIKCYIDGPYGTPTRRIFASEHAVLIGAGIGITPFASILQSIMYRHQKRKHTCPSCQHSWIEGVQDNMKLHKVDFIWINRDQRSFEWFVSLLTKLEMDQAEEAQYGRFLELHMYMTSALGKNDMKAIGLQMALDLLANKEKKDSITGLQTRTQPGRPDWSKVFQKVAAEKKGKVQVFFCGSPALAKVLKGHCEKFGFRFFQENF

Molecules are shown by their SMILES. The source made the active and inactive calls.

Sequence of NADPH oxidase 4 (Homo sapiens) (Q9NPH5 whole entry, looked up): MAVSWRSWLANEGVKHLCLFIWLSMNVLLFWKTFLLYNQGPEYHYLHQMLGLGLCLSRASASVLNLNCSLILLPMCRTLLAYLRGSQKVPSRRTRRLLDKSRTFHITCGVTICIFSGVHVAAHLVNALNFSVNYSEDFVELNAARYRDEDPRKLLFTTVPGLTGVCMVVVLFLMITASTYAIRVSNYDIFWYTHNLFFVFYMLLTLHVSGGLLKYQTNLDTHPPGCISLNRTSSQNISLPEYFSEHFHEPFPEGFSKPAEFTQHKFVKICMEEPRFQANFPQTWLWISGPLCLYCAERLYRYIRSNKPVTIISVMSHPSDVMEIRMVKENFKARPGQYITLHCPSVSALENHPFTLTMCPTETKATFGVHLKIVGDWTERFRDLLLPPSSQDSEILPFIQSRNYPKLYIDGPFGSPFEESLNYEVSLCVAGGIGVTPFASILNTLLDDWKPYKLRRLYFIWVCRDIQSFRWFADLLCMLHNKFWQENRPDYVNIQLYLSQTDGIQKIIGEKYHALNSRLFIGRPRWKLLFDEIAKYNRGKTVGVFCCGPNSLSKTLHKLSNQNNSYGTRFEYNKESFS
Sequence of NADPH oxidase 2 (Homo sapiens) (P04839 whole entry, looked up): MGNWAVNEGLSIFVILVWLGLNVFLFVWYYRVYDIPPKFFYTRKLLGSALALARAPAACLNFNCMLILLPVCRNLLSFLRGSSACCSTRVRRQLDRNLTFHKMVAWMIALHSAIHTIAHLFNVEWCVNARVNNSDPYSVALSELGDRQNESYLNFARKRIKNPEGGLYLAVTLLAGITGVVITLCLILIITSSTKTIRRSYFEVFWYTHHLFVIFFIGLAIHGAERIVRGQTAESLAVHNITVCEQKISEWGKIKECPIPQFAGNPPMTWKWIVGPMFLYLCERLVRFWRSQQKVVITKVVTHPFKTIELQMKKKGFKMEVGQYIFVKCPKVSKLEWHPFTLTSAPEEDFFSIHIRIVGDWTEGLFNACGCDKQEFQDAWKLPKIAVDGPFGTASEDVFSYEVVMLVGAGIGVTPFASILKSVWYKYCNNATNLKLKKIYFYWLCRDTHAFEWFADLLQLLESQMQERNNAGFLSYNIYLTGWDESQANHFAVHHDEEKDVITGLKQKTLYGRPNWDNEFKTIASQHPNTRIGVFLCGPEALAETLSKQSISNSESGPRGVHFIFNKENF

Turning to `[N-]=[N+]=Nc1ccccc1C[C@]1(C(=O)N2CCOCC2)N=C(c2ccc(OCCCO)cc2)O[C@H]1c1ccccc1`, the z-score in experiment [1] is 1.61 (inactive); in [3], 20.5 (active); in experiment [4], 4.95 (inactive); in experiment [5] it was 2.84 (inactive); in experiment [6], 1.43 (inactive); in experiment [7], 0.251. Also, the results for the z-score in experiment [8], in [9] and in experiment [10] were 0.265 (inactive), 0.719 (inactive) and -1.47, respectively. In experiment [2], this compound came in with a composite z-score of -0.007.

As to `[N-]=[N+]=NCc1ccccc1[C@H]1OC(c2ccc(OCCCO)cc2)=N[C@@]1(CCS(=O)(=O)c1ccccc1)C(=O)N1CCCCC1`, the z-score in experiment [1] was -0.193 (inactive); in [3], 25.6 (active); in [4], 9.69 (active); in experiment [5], 3.2 (inactive); in [6] it was 1.5 (inactive); in experiment [7], 0.515. Besides, the z-score in experiment [8] is 0.0197 (inactive); in [9], 1.56 (inactive); in [10] it was 1.63. The compound also returned a composite z-score in [2] of 0.666.

Take `CC(C)Cc1ccc(CN2CC[C@@H](NC(=O)Nc3ccccc3)C2)cc1`: the z-score was -3.31 (inactive) in experiment [1]; 1.96 (inactive) in experiment [3]; 0.981 (inactive) in [4]; 1.84 (inactive) in experiment [5]; 0.575 (inactive) in [6]; -1.03 in experiment [7]. In addition, the z-score in experiment [8] is -0.507 (inactive); in experiment [9], -0.351 (inactive); in experiment [10], -1.88. In addition, in experiment [2], the composite z-score is -0.191.

Regarding `O=C(NCC(F)(F)F)[C@@H]1c2ccccc2C(=O)N(Cc2ccc(OC(F)(F)F)cc2)[C@H]1c1ccc(CO)cc1`, the z-score is 0.484 (inactive) in experiment [1]; 0.926 (inactive) in [3]; -0.137 (inactive) in experiment [4]; 1.44 (inactive) in [5]; 0.376 (inactive) in experiment [6]; -0.323 in [7]. In addition, the z-score is -0.759 (inactive) in experiment [8], -0.889 (inactive) in experiment [9] and -0.263 in experiment [10]. The same compound came in with a composite z-score in experiment [2] of -0.252.

`CC(C)(C)OC(=O)CC[C@]1(C(=O)NCC(O)CO)N=C(c2ccc(OCCCO)cc2)O[C@H]1c1ccccc1` (stereo not given in full): the z-score in experiment [1] was 1.79 (inactive); in experiment [3], 19.9 (active); in experiment [4], 1.43 (inactive); in [5] it was 2.61 (inactive); in [6] it was -1.32 (inactive); in experiment [7], 2.01. The z-score in [8] was 0.246 (inactive); in experiment [9], 0.678 (inactive); in [10], 0.199. The compound also came in with a composite z-score in experiment [2] of 0.125.

`CN1C(=O)C2C=CC(C(O)c3cccc4ccccc34)N(N3CCCCC3)C2C1=O` (stereo not given): the z-score was -1.57 (inactive) in experiment [1]; 0.669 (inactive) in experiment [3]; 0.958 (inactive) in experiment [4]; -0.284 (inactive) in experiment [5]; 0.878 (inactive) in [6]; -1.32 in experiment [7]. For the same compound, the values for the z-score in [8], in experiment [9] and in [10] were -0.671 (inactive), -1.97 (inactive) and -0.766, respectively. Further, the composite z-score in experiment [2] is -0.0798.

With `COc1ccc(-c2nc(-c3ccccc3)c3c(c2C)CO[Si]3(C(C)C)C(C)C)cn1`, the z-score in experiment [1] is -1.41 (inactive); in [3], 0.574 (inactive); in experiment [4] it was -0.0994 (inactive); in [5], -0.566 (inactive); in experiment [6], -0.278 (inactive); in experiment [7], -0.0095. Besides, the z-score is -0.783 (inactive) in [8], 0.386 (inactive) in experiment [9] and -1.54 in [10]. Besides, the composite z-score in experiment [2] came to 0.0816.

On to `COCCOC(=O)N1C(=O)[C@@]2(c3cc(C#CC4=CCCCC4)ccc31)[C@H](C(N)=O)[C@H]1C(=O)O[C@H](c3ccccc3)[C@H](c3ccccc3)N1[C@@H]2c1ccccc1OCCO`, for which the z-score in experiment [1] is -0.172 (inactive); in experiment [3] it was 3.63 (inactive); in experiment [4], 2.55 (inactive); in [5], 0.629 (inactive); in experiment [6], 2.15 (inactive); in experiment [7], -0.332. The z-score is 2.16 (inactive) in experiment [8], 0.932 (inactive) in experiment [9] and 1.42 in experiment [10]. The composite z-score in experiment [2] came to 0.199.

Regarding `CC1=C[C@@]2(CO)C(=O)[C@]3(CO3)[C@@H]1[C@H]1[C@]2(C)C=C(CO)C(=O)[C@]12CO2`, the z-score in experiment [1] is 0.806 (inactive); in [3] it was 0.0442 (inactive); in [4], 0.446 (inactive); in experiment [5], 0.429 (inactive); in experiment [6], 0.156 (inactive); in [7], -0.0631. The z-score in experiment [8] was -0.35 (inactive); in [9], -1.07 (inactive); in experiment [10], -1.14. The compound also yielded a composite z-score in [2] of -0.148.

For `CCOC(=O)C1=CC[C@@H](c2cccc(Cl)c2)N(S(=O)(=O)c2ccc(C)cc2)C1`, the z-score was 0.065 (inactive) in [1]; 2.31 (inactive) in experiment [3]; -0.389 (inactive) in [4]; -0.423 (inactive) in experiment [5]; -1.89 (inactive) in experiment [6]; 1.02 in experiment [7]. The z-score in [8] is 0.201 (inactive); in [9] it was -0.927 (inactive); in [10], -0.736. The composite z-score in experiment [2] came out at 0.0166.

On to `COC(=O)[C@@]1(Cc2ccccc2)[C@@H]2C(=CC(=O)[C@H]2CC(=O)C(=O)N(C)C)CN1C(=O)c1ccccc1`, for which the z-score was 0.174 (inactive) in experiment [1]; 4.6 (inactive) in experiment [3]; 0.329 (inactive) in experiment [4]; 0.864 (inactive) in experiment [5]; 0.664 (inactive) in experiment [6]; -0.52 in experiment [7]. Moreover, the z-score is -0.0425 (inactive) in experiment [8], 0.705 (inactive) in experiment [9] and 0.16 in experiment [10]. The compound further came in with a composite z-score in experiment [2] of 0.0093.

With `COCCOC(=O)N1C(=O)[C@@]2(c3cc(C#CC4=CCCCC4)ccc31)[C@H](c1ccccc1OCCO)N1[C@H](c3ccccc3)[C@H](c3ccccc3)OC(=O)[C@H]1[C@@H]2C(=O)N1CCCCCCC1`, the z-score in experiment [1] was -1.05 (inactive); in [3], -0.606 (inactive); in experiment [4], 1.1 (inactive); in [5], -0.56 (inactive); in experiment [6] it was 0.442 (inactive); in experiment [7] it was -0.56. The z-score is 0.962 (inactive) in experiment [8], -1.22 (inactive) in experiment [9] and 0.545 in experiment [10]. Besides, the composite z-score in experiment [2] is -0.999.

As for `COC(=O)[C@@]1(Cc2ccc(OC)cc2)[C@H]2c3cc(C(=O)N(C)C)n(Cc4ccc(Cl)c(C(F)(F)F)c4)c3C[C@H]2CN1C(=O)c1ccccc1`, the z-score is -1.4 (inactive) in [1]; 7.57 (inactive) in experiment [3]; 1.42 (inactive) in experiment [4]; 1.01 (inactive) in [5]; 1.21 (inactive) in experiment [6]; -0.264 in experiment [7]. For the same compound, the figures for the z-score in [8], in experiment [9] and in experiment [10] were 1.19 (inactive), -0.227 (inactive) and 1.57, respectively. Besides, the composite z-score in experiment [2] is 0.357.
